Laboratory results: PubChem BioAssay AID1159580 (chemical genetic matrix, 2015)
The whole screen tested about 5,500 compounds, of which about 2,000 (36%) were called active. Another 18% or so got no clear call; they are omitted. Rule as the data show it: active = normalized growth mostly below about 0.91 (no sharp cut-off); inconclusive = no clear call, values can overlap the other calls; inactive = mostly above about 0.92. The list shows a part of the results.

Test: chemical genetic growth profiling, strain panel (AID 1159580);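 also: tested at 20 µM; growth read once vehicle control cultures reached saturation at 30 °C; 1 = growth at the plate median or of vehicle wells; lower values mean less growth of the strain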
Details: growth OD

Measured: normalized growth

COc1cc(N)c(Cl)cc1C(=O)NC1CCN(Cc2ccccc2)CC1
inactive: S. cerevisiae deletion strains, locus YJR043C, strain POL32, active compounds read low 0.985 | S. cerevisiae deletion strains, locus YJR075W, strain HOC1, active compounds read low 0.978 | S. cerevisiae deletion strains, locus YKL009W, strain mrt4, active compounds read low 0.993 | S. cerevisiae deletion strains, locus YKL068W, active compounds read low 0.974 | S. cerevisiae deletion strains, locus YKL085W, strain MDH1 (second series), active compounds read low 0.995 | S. cerevisiae deletion strains, locus YKL085W, strain MDH1, active compounds read low 0.995 | S. cerevisiae deletion strains, locus YKL160W, strain elf1, active compounds read low 0.991 | S. cerevisiae deletion strains, locus YKL190W, strain CNB1, active compounds read low 0.992 | S. cerevisiae deletion strains, locus YKR001C, strain vps1, active compounds read low 1 | S. cerevisiae deletion strains, locus YKR026C, strain gcn3, active compounds read low 0.988 | S. cerevisiae deletion strains, locus YKR091W, strain srl3, active compounds read low 0.993 | S. cerevisiae deletion strains, locus YLL001W, strain dnm1, active compounds read low 0.99 | S. cerevisiae deletion strains, locus YLL026W, active compounds read low 0.997 | S. cerevisiae deletion strains, locus YLL041C, strain sdh2, active compounds read low 0.996 | S. cerevisiae deletion strains, locus YLR027C, strain aat2, active compounds read low 1 | S. cerevisiae deletion strains, locus YLR039C, strain RIC1, active compounds read low 0.997 | S. cerevisiae deletion strains, locus YLR058C, strain SHM2, active compounds read low 0.988 | S. cerevisiae deletion strains, locus YLR102C, strain apc9, active compounds read low 0.994 | S. cerevisiae deletion strains, locus YLR221C, strain rsa3, active compounds read low 0.996 | S. cerevisiae deletion strains, locus YLR258W, strain gsy2, active compounds read low 0.994 | S. cerevisiae deletion strains, locus YLR262C, strain YPT6 (second series), active compounds read low 1.01 | S. cerevisiae deletion strains, locus YLR262C, strain YPT6, active compounds read low 0.969 | S. cerevisiae deletion strains, locus YLR268W, strain sec22, active compounds read low 0.935 | S. cerevisiae deletion strains, locus YLR320W, strain mms22, active compounds read low 1.01 | S. cerevisiae deletion strains, locus YLR330W, strain CHS5, active compounds read low 0.993 | S. cerevisiae deletion strains, locus YLR342W, strain FKS1 (second series), active compounds read low 1.05 | S. cerevisiae deletion strains, locus YLR342W, strain FKS1, active compounds read low 0.999 | S. cerevisiae deletion strains, locus YLR357W, strain rsc2, active compounds read low 1.02 | S. cerevisiae deletion strains, locus YLR370C, strain arc18, active compounds read low 0.998 | S. cerevisiae deletion strains, locus YLR371W, strain rom2, active compounds read low 0.989 | S. cerevisiae deletion strains, locus YLR384C, strain iki3, active compounds read low 0.993 | S. cerevisiae deletion strains, locus YLR418C, strain cdc73, active compounds read low 0.968 | S. cerevisiae deletion strains, locus YML016C, strain PPZ1, active compounds read low 1 | S. cerevisiae deletion strains, locus YML032C, strain rad52, active compounds read low 0.969 | S. cerevisiae deletion strains, locus YML120C, strain ndi1, active compounds read low 0.993 | S. cerevisiae deletion strains, locus YML124C, strain tub3, active compounds read low 0.996 | S. cerevisiae deletion strains, locus YMR058W, strain fet3, active compounds read low 1 | S. cerevisiae deletion strains, locus YMR078C, strain ctf18, active compounds read low 0.986 | S. cerevisiae deletion strains, locus YMR125W, strain sto1, active compounds read low 0.988 | S. cerevisiae deletion strains, locus YMR129W, active compounds read low 1 | S. cerevisiae deletion strains, locus YMR205C, strain PFK2, active compounds read low 0.997 | S. cerevisiae deletion strains, locus YMR223W, strain ubp8, active compounds read low 1.04 | S. cerevisiae deletion strains, locus YMR231W, strain pep5, active compounds read low 0.985 | S. cerevisiae deletion strains, locus YMR263W, strain SAP30, active compounds read low 0.978 | S. cerevisiae deletion strains, locus YMR307W, strain GAS1, active compounds read low 1.09 | S. cerevisiae deletion strains, locus YNL067W, strain RPL9B, active compounds read low 0.969 | S. cerevisiae deletion strains, locus YNL071W, strain lat1, active compounds read low 0.997 | S. cerevisiae deletion strains, locus YNL128W, strain TEP1, active compounds read low 0.984 | S. cerevisiae deletion strains, locus YNL153C, strain GIM3, active compounds read low 0.985 | S. cerevisiae deletion strains, locus YNL209W, strain ssb2, active compounds read low 1.01 | S. cerevisiae deletion strains, locus YNL233W, strain BNI4, active compounds read low 0.99 | S. cerevisiae deletion strains, locus YNL248C, strain rpa49, active compounds read low 0.991 | S. cerevisiae deletion strains, locus YNL250W, strain rad50, active compounds read low 1 | S. cerevisiae deletion strains, locus YNL271C, strain bni1, active compounds read low 0.995 | S. cerevisiae deletion strains, locus YNL298W, strain CLA4, active compounds read low 0.974 | S. cerevisiae deletion strains, locus YNL307C, strain MCK1, active compounds read low 0.977 | S. cerevisiae deletion strains, locus YNL322C, strain KRE1 (second series), active compounds read low 0.994 | S. cerevisiae deletion strains, locus YNL322C, strain KRE1, active compounds read low 0.991 | S. cerevisiae deletion strains, locus YNR049C, strain mso1, active compounds read low 0.997 | S. cerevisiae deletion strains, locus YNR052C, strain pop2, active compounds read low 0.993 | S. cerevisiae deletion strains, locus YOL006C, strain TOP1, active compounds read low 0.933 | S. cerevisiae deletion strains, locus YOL012C, strain htz1 1.69 | S. cerevisiae deletion strains, locus YOL147C, strain pex11, active compounds read low 0.996 | S. cerevisiae deletion strains, locus YOR001W, strain rrp6, active compounds read low 0.996 | S. cerevisiae deletion strains, locus YOR061W, strain CKA2, active compounds read low 0.994 | S. cerevisiae deletion strains, locus YOR069W, strain VPS5, active compounds read low 0.989 | S. cerevisiae deletion strains, locus YOR070C, strain gyp1, active compounds read low 0.997 | S. cerevisiae deletion strains, locus YOR080W, strain dia2, active compounds read low 1.01 | S. cerevisiae deletion strains, locus YOR083W, strain WHI5, active compounds read low 1 | S. cerevisiae deletion strains, locus YOR106W, strain vam3, active compounds read low 1 | S. cerevisiae deletion strains, locus YOR136W, strain idh2, active compounds read low 0.996 | S. cerevisiae deletion strains, locus YOR144C, strain elg1, active compounds read low 0.982 | S. cerevisiae deletion strains, locus YOR184W, strain ser1, active compounds read low 0.965 | S. cerevisiae deletion strains, locus YOR265W, strain rbl2, active compounds read low 0.998 | S. cerevisiae deletion strains, locus YOR270C, strain vph1, active compounds read low 1.02 | S. cerevisiae deletion strains, locus YOR290C, strain snf2, active compounds read low 0.984 | S. cerevisiae deletion strains, locus YOR316C, strain cot1, active compounds read low 0.963 | S. cerevisiae deletion strains, locus YPL051W, strain arl3, active compounds read low 0.993 | S. cerevisiae deletion strains, locus YPL055C, strain LGE1, active compounds read low 0.976 | S. cerevisiae deletion strains, locus YPL078C, strain atp4, active compounds read low 0.995 | S. cerevisiae deletion strains, locus YPL106C, strain sse1, active compounds read low 0.99 | S. cerevisiae deletion strains, locus YPL240C, strain hsp82, active compounds read low 0.999 | S. cerevisiae deletion strains, locus YPL241C, strain CIN2, active compounds read low 0.998 | S. cerevisiae deletion strains, locus YPR119W, strain clb2, active compounds read low 0.985 | S. cerevisiae deletion strains, locus YPR141C, strain kar3, active compounds read low 0.986 | S. cerevisiae deletion strains, locus YPR163C, strain tif3, active compounds read low 0.986 | S. cerevisiae deletion strains, locus YPR167C, strain met16, active compounds read low 0.983 | S. cerevisiae deletion strains, strain wtn01, active compounds read low 0.949 | S. cerevisiae strains, strain wild type, active compounds read low 1
